An excerpt weighted towards active compounds, which were near 11% of everything screened.
HPGD block: HPGD (human) dehydrogenase inhibition; purified HPGD, NADH fluorescence kinetic, PGE2 substrate; 150,000 tested, 4.3% active; Potency, µM, for inactives: at the top dose activity change, negative = inhibition, most hits filed as inhibitors; P15428; active = well fitted inhibition curve with a large enough effect, not every such curve was filed as active; inconclusive = small, poorly fitted or top-dose-only effect, or another doubt; inactive = no such curve, though single readings can be large or run the other way; also: potency is read from the fitted curve at half-maximal effect; % is scaled to controls: 0 for no effect and ±100 for the full control effect
Target sequence (P15428 whole entry, looked up): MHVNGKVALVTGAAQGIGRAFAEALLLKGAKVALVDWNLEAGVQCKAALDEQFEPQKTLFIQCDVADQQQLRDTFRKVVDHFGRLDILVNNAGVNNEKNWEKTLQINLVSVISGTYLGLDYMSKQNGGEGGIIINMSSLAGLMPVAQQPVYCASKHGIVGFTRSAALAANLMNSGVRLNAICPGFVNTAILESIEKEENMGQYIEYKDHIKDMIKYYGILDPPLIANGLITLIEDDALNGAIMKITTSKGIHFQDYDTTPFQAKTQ
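20 nM HPGD preincubated 15 min at room temperature with compound in 50 mM Tris-HCl pH 8, 0.01% Tween 20. Started with 1 mM NAD+ and 30 uM prostaglandin E2; NADH fluorescence (360/450 nm) read 5 times over 30-s intervals, last minus first.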
HTT aggregate: inhibitors of mutant huntingtin aggregate formation in PC12 cells; PC12 HttQ103-GFP aggregates, Acumen cytometry, 40 h; Potency, µM (series often up to 46.1 µM), without a hit: at the highest dose activity change, negative = inhibition, most hits filed as inhibitors; 220,000 tested, 1.1% active; AID 1688; also: potency is read from the fitted curve at half-maximal effect; % is scaled to controls: 0 for no effect and ±100 for the full control effect; nearly all actives have a fitted effect of over 60% in size
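Inducible Q103 Huntingtin exon 1–GFP PC12 line, 1500 cells/well in phenol red free DMEM with 5% equine and 5% calf serum. Tebufenozide 100 nM induced expression; compounds titrated; aggregates quantified by cytometry.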
PNC assembly inh: perinucleolar compartment assembly inhibition; PC3M PTB-GFP, PNC prevalence imaging, 16 h; hits give low values; AID 2417; 140,000 tested, 3.1% active; activity change (PNC), negative = inhibition, % at 10 µM;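 active = readout at or below -70, meaning at least 70% loss of cells showing the perinucleolar compartment, a nuclear body marking cancer cells; inconclusive = readout between -30 and a set limit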;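 also: plate controls were DMSO wells for no effect and camptothecin positive control wells for full effect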
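PC3M cells stably expressing PTB-GFP, 750–1000 cells/well, treated 16 h at 37 °C with compound (23 nl of library stock), in duplicate. After paraformaldehyde fixation and Hoechst stain, imaged at 20x; PNC prevalence scored by image analysis.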
ALDH1A1 block: ALDH1A1 (human) enzyme inhibition; Purified ALDH1A1, NADH fluorescence, propionaldehyde substrate; Potency, µM (top dose mostly 75.3 µM), inactives show at the highest dose activity, negative = inhibition, actives largely listed as inhibitors; 220,000 tested, 7.3% active; AID 1030; active = well fitted inhibition curve with a large enough effect, not every such curve was filed as active; inconclusive = small, poorly fitted or top-dose-only effect, or another doubt; inactive = no such curve, though single readings can be large or run the other way;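 also: potency is read from the fitted curve at half-maximal effect; plate controls were no enzyme wells and a reference inhibitor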
Target sequence (P00352 whole entry, looked up): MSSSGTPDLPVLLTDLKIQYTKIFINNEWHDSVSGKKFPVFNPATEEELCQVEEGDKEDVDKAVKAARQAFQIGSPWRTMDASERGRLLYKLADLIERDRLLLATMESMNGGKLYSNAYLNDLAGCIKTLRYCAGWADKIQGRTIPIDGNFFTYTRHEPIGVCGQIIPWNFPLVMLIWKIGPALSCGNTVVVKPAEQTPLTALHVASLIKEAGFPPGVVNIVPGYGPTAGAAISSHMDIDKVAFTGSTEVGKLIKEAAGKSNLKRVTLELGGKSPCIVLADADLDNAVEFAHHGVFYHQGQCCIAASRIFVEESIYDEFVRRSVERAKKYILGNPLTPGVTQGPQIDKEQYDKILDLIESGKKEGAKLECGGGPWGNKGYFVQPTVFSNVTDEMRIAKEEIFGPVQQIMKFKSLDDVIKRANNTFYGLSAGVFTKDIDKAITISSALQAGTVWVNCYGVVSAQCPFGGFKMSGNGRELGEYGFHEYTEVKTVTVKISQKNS
HTT ATP protect: protects HTT-Q103 PC12 cells, measured by ATP. PC12 HTT-Q103 induced, cytoprotection, ATP luminescence, 40 h. Potency, µM (top dose mostly 56.4 µM), without a hit: cytoprotection (ATP increase), usual class: activators. 230,000 tested, 0.14% active. AID 1471; also: potency is read from the fitted curve at half-maximal effect; % of control where 0% means no effect; nearly all actives have a fitted effect of over 45% in size
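ATP quantification (ATPlite) reports survival of PC12 cells in which tebufenozide, 100 nM final, switches on Htt exon 1 with 103 glutamines linked to GFP; compounds are titrated.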
GoLoco inh red: RGS12 GoLoco-Gai1 interaction inhibition | Gai1:RGS12 GoLoco peptide FP, rhodamine, 10 min | Potency, µM (top dose mostly 61.6 µM), without a hit: at the top dose activity, negative = inhibition, hits mostly inhibitors | 230,000 tested, 0.44% active | AID 880; active = well fitted inhibition curve with a large enough effect, not every such curve was filed as active; inactive = no such curve, though single readings can be large or run the other way; also: potency is read from the fitted curve at half-maximal effect; % is scaled to controls: 0 for no effect and ±100 for the full control effect; nearly all actives have a fitted effect of over 30% in size
An asterisk follows results filed as active; ? = inconclusive; nt = no result shown; [ ] = dose if it differs, or a comment. Unless noted, calls follow the shape of the dose curve; as a rule, active = well fitted curve in the direction sought with a large enough effect; inconclusive = small, poorly fitted or top-dose-only effect, or another doubt; inactive = no such curve, though single readings can be large; an effect the other way counts as inactive or inconclusive.

SMILES | HPGD block | HTT aggregate | PNC assembly inh | ALDH1A1 block | HTT ATP protect | GoLoco inh red
COC(=O)CCCCC1SCC(NC(=O)c2ccccc2)C1=O (stereo not drawn) | nt | -16%[9.22 µM] | nt | -2% | 22%[10 µM] | 4%
O=C(O)c1cc(Br)ccc1NN=C1CCCCC1 | 25µM* | -18% | ? | ? | -10%[10 µM] | -10%
O=C(Oc1ccccc1)N1CCC[C@@]2(CCN(c3ccccn3)C2)C1 | ? | nt | nt | ? | 25% | -5%
CCN(CC(=O)NC1CCCCCC1)S(=O)(=O)c1ccccc1 | -10% | -3% | -80* | 1% | 24%[10 µM] | -1%
CCCn1c(CN2CCN(C(=O)c3ccco3)CC2)nc2c1c(=O)n(C)c(=O)n2C | -6% | -22% | -12 | -7% | 10%[10 µM] | 6%
COc1ccc(-c2noc(-c3ccccc3-c3ccccc3)n2)cc1 | -5% | 2% | 26 | -4% | -21% | 8%
O=C(CN1CCC(C(=O)c2ccc(Cl)cc2)CC1)Nc1ccc2c(c1)OCCO2 | -10% | 0% | ? | -8% | -6%[10 µM] | 1%
CCNC(=S)NNC(=S)NCc1ccccc1 | 28µM* | 2% | -9 | -3% | nt | 6%
Cc1ccc(NC(=O)Cc2nnc(SCC(=O)Nc3ccccc3)n2C)cc1 | -4% | 0.18µM* | -8 | 10% | nt | -4%
O=S(=O)(N/N=C/c1cccc(OC2CSC2)c1)c1ccccc1 | -7% | 16% | -112* | -1% | nt | 12%
Cc1cc(C)nc(NS(=O)(=O)c2ccc(NC(=O)Cn3c(=O)oc4ccccc43)cc2)n1 | -12% | -7% | -18 | -10% | -9% | 19%
C#CC(C)OC(=O)c1nnc2c3ccccc3n(COC)c2n1 (stereo not drawn) | nt | nt | nt | 2%[13.5 µM] | -29%[10 µM] | nt
O=C(Cc1ccccc1)Nc1nc2ccc(Cl)cc2c2nc(-c3ccco3)nn12 | ? | nt | nt | -19% | -23% | 0%
CCC(=O)NC(c1cccs1)c1cc(Cl)c2cccnc2c1O (stereo not drawn) | nt | -2%[9.22 µM] | nt | 6% | 5%[10 µM] | -4%
COc1cc(C(=O)NC(=S)Nc2cccc(-c3cc4ccccc4oc3=O)c2)cc(OC)c1OC | -6% | -7% | -19 | 14µM* | -6% | 2%
Cc1ccc(S(=O)(=O)NCCCNC(=O)c2ccccc2)cc1 | -12% | 0% | 5 | 13µM* | 12% | -6%
N#Cc1ccsc1NC(=O)COC(=O)c1cc2ccccc2cc1O | -7% | ? | ? | 10% | nt | 13%
COc1ccc(C(=O)N2CCC3(CCN(Cc4cc(C(F)(F)F)cc(C(F)(F)F)c4)CC3)CC2)cc1 | -15% | nt | nt | 1% | ? | -1%
O=C(CSc1n[nH]c(-c2ccccc2Cl)n1)NCc1cccc(C(=O)O)c1 | nt | -1%[9.22 µM] | nt | 6% | 0%[10 µM] | -4%
Cc1ccc(S(=O)(=O)CCSc2cccc(C(=O)Nc3ccccc3C(=O)O)c2)cc1 | 16µM* | 1% | ? | ? | -2%[10 µM] | -1%
CN(Cc1cccc(F)c1)C(=O)c1ccc(S(=O)(=O)C(F)F)cc1 | 32µM* | 1% | 35 | ? | 0% | 4%
COc1ccc(OC)c(CCNC(=O)CSc2ccsc2[N+](=O)[O-])c1 | nt | 0%[9.22 µM] | nt | 13µM* | 15%[10 µM] | 13%
Cc1[nH][nH]c(=O)c1C(c1ccc([N+](=O)[O-])cc1)c1c(C)[nH][nH]c1=O | nt | 0%[9.22 µM] | nt | ? | -3%[10 µM] | -21%
O=C(CCc1nnc(-c2ccc(-c3ccccc3)cc2)o1)N1CCCCC1 | nt | 12%[9.22 µM] | nt | ? | -7%[10 µM] | 5%
COc1cccc(-n2nnnc2SCC(=O)Nc2ccc(C(C)=O)cc2)c1 | -12% | -2% | 55 | -11% | 3%[10 µM] | 9%
SMILES | HPGD block | HTT aggregate | PNC assembly inh | ALDH1A1 block | HTT ATP protect | GoLoco inh red
COC(=O)[C@@H](NC(=O)O[C@@H]1C(=O)c2cc(Br)ccc2O[C@H]1c1ccc2c(c1)OCO2)C(C)C | -6% | nt | nt | -5% | -22% | 2%
COC(=O)c1ccc(NC(=S)Nc2ccccc2)cc1 | -6% | 18% | 45 | -3% | 15%[10 µM] | 6%
CCOC(C)(C)C | -1% | nt | nt | 6% | 9% | -10%
CC(=O)NC(NC(=S)N1CCCCCC1)C(Cl)(Cl)Cl (stereo not drawn) | nt | -10% | nt | 6% | 6% | 12%
COc1cc2c(cc1OC)CN(Cc1ccc(C)s1)CC2 | -10% | -2%[9.22 µM] | 11 | 28µM* | 4% | 13%
CC(=O)Nc1ccc(S(=O)(=O)N2CCSC2c2ccco2)cc1 (stereo not drawn) | nt | 7%[9.22 µM] | nt | ? | 27%[10 µM] | 1%
COC(=O)CCN(C1CCCCC1)S(=O)(=O)c1ccc(S(=O)(=O)N2CCCCC2)cc1 | -15% | 5% | -28 | 1.8µM* | 11% | -7%
CC(C)(C)Cc1nnc(NC(=O)CN2C(=O)c3ccccc3C2=O)s1 | nt | 21%[9.22 µM] | nt | 22µM* | 20%[10 µM] | 2%
Cc1ccccc1N1CCN(CCCN2C(=O)CC(=C(c3ccccc3)c3ccccc3)C2=O)CC1 | ? | -16% | 21 | 18µM* | -26% | 104%
CCN(CC)S(=O)(=O)c1ccc(N2CCOCC2)c(NC(=O)COc2ccccc2C#N)c1 | nt | -8% | nt | 13µM* | -22% | 0%
Cc1ccc(C(C(=O)NC2CCCC2)N(Cc2ccc3c(c2)OCO3)C(=O)c2snc(C(N)=O)c2N)cc1 (stereo not drawn) | nt | 21%[9.22 µM] | nt | nt | 5%[10 µM] | 6%
C[N+](C)(N)CCC[N+](C)(C)N | -7% | nt | nt | -2%[13.5 µM] | -9%[10 µM] | 0%[14.2 µM]
O=Cc1ccc(Oc2cc(-c3ccccc3)nc(-c3ccccc3)n2)cc1 | -7% | 6% | 3 | 22µM* | 16%[1.9 µM] | 0%
O=C(/C(Br)=C/Nc1cc(Cl)ccc1Cl)C(F)(F)F | ? | 9% | ? | 16µM* | 40%[10 µM] | 5%
CCOC(=O)c1csc(NC(=O)Nc2cccc(Cl)c2)n1 | -5% | -14% | 17 | 6% | -12%[10 µM] | -4%
N#CC1=C(N)Oc2cc(O)ccc2C1c1cccs1 (stereo not drawn) | -11% | -9% | -106* | ? | -3%[10 µM] | 9%
Cc1cc(N2C(=O)C=CC2=O)c([N+](=O)[O-])cc1C | 2.8µM* | ? | -20 | 0.79µM* | -4%[10 µM] | -26%
CC12CN(S(=O)(=O)c3ccccc3)CC(C)(CN(S(=O)(=O)c3ccccc3)C1)C2 | -12% | 1%[9.22 µM] | -113* | 4% | 16% | -30%
O=C1CC(N2CCC(O)(c3ccc(Br)cc3)CC2)C(=O)N1c1ccc(Cl)cc1 (stereo not drawn) | -1% | -6% | 30 | -11% | 23%[10 µM] | -12%
CCOC(=O)CN1C(=O)N[C@@H](c2ccccc2)[C@H](C(C)=O)[C@H]1C | 0% | nt | nt | 20%[13.5 µM] | -2%[10 µM] | 0%[14.2 µM]
Oc1c(C(Nc2ccccn2)c2ccccn2)ccc2cccnc12 (stereo not drawn) | -14% | 2.8µM* | -26 | 3% | 2% | -4%
O=C(c1ccncc1)N1CCC2(CC1)CN(Cc1cc(C(F)(F)F)cc(C(F)(F)F)c1)C2 | -7% | nt | nt | -12% | -39% | 3%
O=[N+]([O-])/C=C/c1cn(Cc2ccccc2)c2ccccc12 | -25% | ? | 19 | 16µM* | -72% | -8%

Screening data (PubChem BioAssay)
